From PubChem BioAssay (EPA / NIEHS)
Inconclusive results are not listed. Calls of active or inactive are those of the source. The calls were made as follows, unless noted: active = hit-call score of the fitted dose curve at least 0.9, where 1 is the maximum; inactive = score below 0.9.

What was measured:
[1] = CCTE_Shafer_MEA_dev_burst_rate: CCTE's Neural Network Formation Assay for Burst Rate, Shafer Lab (AID 2284042);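 as to AC50: potency for loss of burst rate below DMSO control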
In short: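 Exposure ran continuously over 12 days of network development in rat cortical cultures, with compound refreshed during full media changes on DIV 5 and 9. Single-electrode bursts per recording time, well-mean over active electrodes, trapezoidal AUC across days 5–12, fitted downward relative to DMSO.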

[2] = CCTE_Shafer_MEA_dev_bursting_electrodes_number: CCTE's Neural Network Formation Assay for Number of Bursting Electrodes, Shafer Lab (AID 2284043; active = hit-call score of the fitted dose curve at least 0.9, where 1 is the maximum;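 as to AC50: potency is for loss of bursting electrodes relative to DMSO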)
In short: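 Read-out is the per-well number of electrodes bursting at least once every 2 minutes, recorded on days 5, 7, 9 and 12 and collapsed by trapezoidal area under the curve. Cultures were primary rat cortical neurons on MEA plates, treated continuously from plating.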

[3] = CCTE_Shafer_MEA_dev_per_burst_interspike_interval: CCTE's Neural Network Formation Assay for Burst Interspike Interval, Shafer Lab (AID 2284044);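 also: mean spike spacing inside bursts as AUC over recordings on days 5 7 9 12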;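 as to AC50: potency for a decrease of within-burst interspike interval below DMSO level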
In short: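 Primary rat cortical neurons on 48-well MEA plates, exposed from day 0 through day 12, treatment renewed at DIV 5 and 9. Within-burst interspike interval recorded days 5, 7, 9, 12, well-averaged, summarised as AUC; negative fit versus DMSO.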

[4] = CCTE_Shafer_MEA_dev_burst_duration_mean: CCTE's Neural Network Formation Assay for Mean Burst Duration, Shafer Lab (AID 2284045)
In short: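 Read-out: average first-to-last-spike interval within single-electrode bursts, averaged over bursting electrodes per well, then summarised as area under the curve across days 5, 7, 9 and 12. Developing rat cortical networks were exposed from day 0.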

[5] = CCTE_Shafer_MEA_dev_interburst_interval_mean: CCTE's Neural Network Formation Assay for Mean Interburst Interval, Shafer Lab (AID 2284046);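 also: well-mean interburst interval of bursting electrodes as AUC over four recording days; curve fitted for decrease in interburst interval relative to DMSO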
In short: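 Primary rat cortical neurons on PEI-coated 48-well MEA plates (laminin added with cells at plating) (16 electrodes/well), exposed from plating day 0 with renewal at DIV 5 and 9. Mean inter-burst interval averaged over bursting electrodes, AUC across days 5, 7, 9, 12; DMSO baseline.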

[6] = CCTE_Shafer_MEA_dev_inter_network_spike_interval_mean: CCTE's Neural Network Formation Assay for Mean Inter-network Spike Interval, Shafer Lab (AID 2284047)
In short: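 Mean time between consecutive network-spike peaks, recorded extracellularly (adaptive spike detection) on DIV 5, 7, 9 and 12, summarized as trapezoidal AUC. Rat cortical cultures on MEAs dosed continuously days 0–12, re-dosed at feeds; loss-of-signal fit relative to DMSO.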

[7] = CCTE_Shafer_MEA_dev_network_spike_number: CCTE's Neural Network Formation Assay for Number of Network Spikes, Shafer Lab (AID 2284048);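 also: synchronized bursts across electrodes counted on days 5 7 9 12 and integrated as AUC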;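 as to AC50: fit as a loss of signal meaning fewer network spikes than DMSO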
In short: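 Developing networks of primary rat cortical neurons are treated over 12 days starting at plating, with media and compound fully replaced on DIV 5 and 9. Network spike counts from four recording days are integrated as trapezoidal AUC.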

[8] = CCTE_Shafer_MEA_dev_network_spike_peak: CCTE's Neural Network Formation Assay for Mean Number of Electrodes in Network Spike, Shafer Lab (AID 2284049);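 as to AC50: fitted for loss of signal meaning fewer electrodes in network spikes than DMSO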
In short: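 Rat cortical primary culture, 1.5 x 10^5 cells/well, 48-well MEA (16 electrodes/well). Dosing day 0 through DIV 12, full media/compound exchange DIV 5, 9. AxIS adaptive spike detection; AUC over days 5/7/9/12; loss-of-signal vs DMSO.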

DIO2 (gene 1734) = test: CCTE_GLTED_hDIO2: CCTE's human Deiodinase 2 (DIO2) Inhibition Assay, Great Lakes Toxicology and Ecology Division (GLTED) Lab (AID 2284050; active = hit-call score of the fitted dose curve at least 0.9, where 1 is the maximum)
In short: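 Cell-free human DIO2 enzyme was incubated with test chemical for 3 h; iodide liberated from substrate was then quantified by the Sandell-Kolthoff reaction (absorbance), run in triplicate. Loss of signal versus DMSO baseline indicated inhibition.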

[9] = CCTE_Shafer_MEA_dev_spike_duration_mean: CCTE's Neural Network Formation Assay for Mean Spike Duration, Shafer Lab (AID 2284051);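 also: mean network spike duration pooled as area under curve over DIV 5 to 12 recordings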;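 as to AC50: potency for a decrease in mean network spike duration versus DMSO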
In short: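 Spontaneous activity was recorded on days 5, 7, 9 and 12 from rat cortical cultures grown on microelectrode arrays and dosed continuously from day 0, with media and compound renewed after the DIV 5 and 9 recordings. Network-spike duration was collapsed by area under the curve.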

[10] = CCTE_Shafer_MEA_dev_network_spike_duration_std: CCTE's Neural Network Formation Assay for Standard Deviation of Network Spike Duration, Shafer Lab (AID 2284052);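 also: hits are decreases in network spike duration SD versus DMSO vehicle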
In short: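 Network spike duration variability was collapsed across recordings on days 5, 7, 9 and 12 by trapezoidal area-under-curve and fitted downward against DMSO. Cultures were rat cortical neurons on PEI-coated MEA plates, dosed continuously from plating, refed with compound DIV 5/9.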

[11] = CCTE_Shafer_MEA_dev_per_network_spike_spike_number_mean: CCTE's Neural Network Formation Assay for Mean Number of Spikes in a Network Spike, Shafer Lab (AID 2284053);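 as to AC50: fitted as decrease in spikes per network spike relative to DMSO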
In short: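 Mean spike count within each network spike, taken in a 0.05 s window at its peak, was recorded on days 5, 7, 9 and 12 and integrated as trapezoidal area under the curve. Rat cortical cultures on MEA plates received continuous compound from day 0, refreshed at medium changes on DIV 5 and 9.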

[12] = CCTE_Shafer_MEA_dev_per_network_spike_spike_percent: CCTE's Neural Network Formation Assay for Percent of Spikes in a Network Spike, Shafer Lab (AID 2284054)
In short: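 Rat primary cortical cultures, 1.5 x 10^5 cells/well on MEA. Continuous compound exposure d0–12, medium/compound renewed DIV 5, 9. Network-spike spike % (0.05 s peak window), AUC over 4 recordings, DMSO baseline.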

DIO3 (gene 1735) = test: CCTE_GLTED_hDIO3: CCTE's human Deiodinase 3 (DIO3) Inhibition Assay, Great Lakes Toxicology and Ecology Division (GLTED) Lab (AID 2284055; active = hit-call score of the fitted dose curve at least 0.9, where 1 is the maximum;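 as to AC50: potency is for inhibition seen as loss of released iodide signal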)
In short: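 Cell-free assay with human DIO3 enzyme produced by adenovirus expression; enzyme incubated with test chemical for 3 hours. Liberated iodide then measured by Sandell-Kolthoff absorbance; loss of signal versus DMSO baseline indicates inhibition, run in triplicate.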

[13] = CCTE_Shafer_MEA_dev_LDH: CCTE's Lactate Dehydrogenase Assay for Cytotoxicity in the Neural Network Formation Assay, Shafer Lab (AID 2284068; active = hit-call score of the fitted dose curve at least 0.9, where 1 is the maximum;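 also: exposure for twelve days from plating with re-dosing on DIV 5 and 9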)
In short: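 Primary rat cortical neurons were cultured on PEI-coated MEA plates and exposed from plating through day 12, with compound renewed at medium changes on DIV 5 and 9. LDH activity was read spectrophotometrically; loss of signal versus DMSO indicates reduced viability.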

[14] = CCTE_Shafer_MEA_dev_AB: CCTE's Alamar Blue Assay for Cytotoxicity in the Neural Network Formation Assay, Shafer Lab (AID 2284083; active = hit-call score of the fitted dose curve at least 0.9, where 1 is the maximum;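 also: resazurin reduction fluorescence as viability of cultured neurons; twelve days of exposure from plating with re-dosing on DIV 5 and 9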)
In short: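 Resazurin fluorescence, relative to DMSO, gauges viability after twelve days of exposure that began at plating of rat cortical neurons (1.5 x 10^5 cells/well, 48-well MEA); treatment renewed with full medium exchange on DIV 5 and 9.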

[15] = CCTE_Shafer_MEA_acute_AB: CCTE's Alamar Blue Assay for Cytotoxicity in the Neural Acute Assay, Shafer Lab (AID 2284069; active = hit-call score of the fitted dose curve at least 0.9, where 1 is the maximum;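 also: active compounds lower the viability signal compared with DMSO wells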)
In short: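 Resazurin reduction (CellTiter Blue, 1:6 in fresh medium) read at ex 544/em 590 nm marks viability loss relative to DMSO. Cells: primary rat cortical neuron networks on microelectrode arrays, treated after baseline recording at 13 or 15 days in vitro.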

[16] = CCTE_Shafer_MEA_acute_LDH: CCTE's Lactate Dehydrogenase Assay for Cytotoxicity in the Neural Acute Assay, Shafer Lab (AID 2284086; active = hit-call score of the fitted dose curve at least 0.9, where 1 is the maximum;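 also: active means LDH release rises above DMSO vehicle level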)
In short: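 Primary rat cortical neurons on 48-well MEA plates, treated on day 13 or 15 post-plating. After the 40-min recording with compound, medium LDH release was read by absorbance at 490 nm. Gain of signal was fitted against DMSO negative control.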

CN(C)[C@@H]1C(=O)C(C(N)=O)=C(O)[C@@]2(O)C(=O)C3=C(O)c4c(O)cccc4[C@@](C)(O)[C@H]3C[C@@H]12
outcome [1]: inactive
outcome [2]: inactive
outcome [3]: inactive
outcome [4]: inactive
outcome [5]: inactive
outcome [6]: inactive
outcome [7]: inactive
outcome [8]: inactive
outcome (DIO2 (gene 1734)): inactive
outcome [9]: inactive
outcome [10]: inactive
outcome [11]: inactive
outcome [12]: inactive
AC50 (DIO3 (gene 1735)): 79.8 µM (active)
outcome [13]: inactive
outcome [14]: inactive

CC(C)(OOC(C)(C)c1ccccc1)c1ccccc1
outcome [15]: inactive
outcome [16]: inactive

ClCCOCCCl
outcome (DIO2 (gene 1734)): inactive
outcome (DIO3 (gene 1735)): inactive
outcome [15]: inactive
outcome [16]: inactive

CCCCOC(=O)c1ccccc1C(=O)OCc1ccccc1
outcome [1]: inactive
AC50 [2]: 50.5 µM (active)
outcome [3]: inactive
outcome [4]: inactive
outcome [5]: inactive
outcome [6]: inactive
outcome [7]: inactive
AC50 [8]: 15.2 µM (active)
AC50 [9]: 13.6 µM (active)
outcome [10]: inactive
outcome [11]: inactive
outcome [12]: inactive
outcome [15]: inactive
outcome [14]: inactive
outcome [16]: inactive

Clc1ccc(C(c2ccc(Cl)cc2)C(Cl)Cl)cc1
AC50 [1]: 8.68 µM (active)
AC50 [2]: 6.19 µM (active)
AC50 [3]: 8.24 µM (active)
outcome [4]: inactive
AC50 [5]: 8.61 µM (active)
outcome [6]: inactive
AC50 [7]: 1.98 µM (active)
AC50 [8]: 4.03 µM (active)
AC50 [9]: 3.39 µM (active)
AC50 [10]: 3.21 µM (active)
AC50 [11]: 4.95 µM (active)
AC50 [12]: 3.97 µM (active)
AC50 [13]: 5.96 µM (active)
outcome [15]: inactive
AC50 [14]: 5.14 µM (active)
outcome [16]: inactive

COC(=O)Nc1nc2ccccc2[nH]1
outcome [1]: inactive
AC50 [2]: 12.5 µM (active)
outcome [3]: inactive
outcome [4]: inactive
outcome [5]: inactive
outcome [6]: inactive
outcome [7]: inactive
AC50 [8]: 12.5 µM (active)
AC50 [9]: 12.5 µM (active)
outcome [10]: inactive
AC50 [11]: 12.5 µM (active)
AC50 [12]: 5.94 µM (active)
AC50 [13]: 12.5 µM (active)
outcome [15]: inactive
AC50 [14]: 7.64 µM (active)

CC(C)COC(=O)c1ccccc1C(=O)OCC(C)C
outcome [1]: inactive
AC50 [2]: 13.8 µM (active)
AC50 [3]: 23.2 µM (active)
outcome [4]: inactive
AC50 [5]: 12.8 µM (active)
outcome [6]: inactive
outcome [7]: inactive
AC50 [8]: 15.9 µM (active)
AC50 [9]: 13.7 µM (active)
outcome [10]: inactive
AC50 [11]: 13.6 µM (active)
AC50 [12]: 23.1 µM (active)
AC50 [13]: 23.6 µM (active)
outcome [15]: inactive
AC50 [14]: 24.8 µM (active)
outcome [16]: inactive
